# This is part of a sample that, as a whole, favours compounds with a hit. Of some 79,000 tested, about 15% had one in any assay. A number with no mark means an inactive call. Activity calls are given as the source filed them. Rule as the data show it: active = growth inhibition above about 70%; inactive = the rest.
# Assay: NCI Yeast Anticancer Drug Screen. Data for the sgs1 mgt1 strain (AID 161);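 also: 0% = growth of cultures given vehicle only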
# Details: S. cerevisiae sgs1 mgt1 strain, at 50.0 µM, active compounds read high
# Outline: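 This yeast growth screen uses a strain with defined DNA-repair lesions; compound-treated growth is compared with vehicle-treated growth.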
row,SMILES,growth inhibition
1,Clc1cc2n[nH]nc2c(Cl)c1Cl,46.8%
2,NSc1ccc(N)s1,50.6%
3,O=C1C2=C(CCCC2)C(=O)C(Cl)C1Cl (stereo not drawn),99.5% (active)
4,O=C(COc1ccc2ccccc2c1)NC1c2ccccc2Oc2ccccc21,69.3%
5,COc1ccc(-c2cc(-c3ccco3)c(C#N)c(=S)n2C2OC(CO)C(O)C(O)C2O)cc1 (stereo not drawn),-15.2%
6,Clc1cccc(Cl)c1C(Nc1nncs1)Nc1nncs1,88.2% (active)
7,COC([C@@H](OC(=O)c1ccccc1)[C@H](OC(=O)c1ccccc1)C(O)COC(=O)c1ccccc1)n1cc(C)c(=O)[nH]c1=O (stereo partly drawn),65.5%
8,C1=C(c2c(-c3ccccc3)[nH]c3ccccc23)Cc2ccccc21,62.1%
9,CC12C(=O)OC(=O)C1C1c3ccccc3C2c2ccccc21 (stereo not drawn),89.3% (active)
10,O=C(N/C(=C\c1ccc(/C=C(\NC(=O)c2ccccc2)c2nc3ccccc3s2)cc1)c1nc2ccccc2s1)c1ccccc1,85.6% (active)
11,COS(=O)c1cc(Cl)cc(Cl)c1OC(=O)CSSCC(=O)Oc1c(Cl)cc(Cl)cc1S(=O)OC (stereo not drawn),99% (active)
12,COc1cc2c3c(c4ccc(OC)c(OC)c4c2cc1OC)CN1CCC[C@@H]1C3,93% (active)
13,N#CSC#CCCC#CSC#N,94.2% (active)
14,Nc1nc(-c2ccc(Cl)cc2)c(N=Nc2ccc(Br)cc2)s1,98.3% (active)
15,CC(=O)C(C(C)=O)C1C=CC=CC=C1,91.8% (active)
16,CCCCN(C(=O)c1ccccc1)C1CCC(=O)c2[nH]c3ccccc3c21 (stereo not drawn),76% (active)
17,S=C(Nc1ccc(Cl)c(Cl)c1)N1c2ccccc2-n2cccc2C1c1cccnc1 (stereo not drawn),85% (active)
18,O=C1CCC(Cc2ccc(C(F)(F)F)cc2)C(=O)N1 (stereo not drawn),95.8% (active)
19,Oc1cc(O)c2c(c1)OC(c1ccc(O)c(O)c1)C(OC1(c3cc(O)c(O)c(O)c3)Oc3cc(O)cc(O)c3C(O)C1O)C2 (stereo not drawn),-15.9%
20,Cc1cccc(N=Nc2ccc(O)cc2)c1,99.4% (active)

row,SMILES,growth inhibition
1,Cc1c2c(c(C)c3c4c(oc13)CCCC4)C=NCC2,25%
2,CCOC(=O)C(=CCC1NCCc2c1[nH]c1ccccc21)C(=O)OCC (stereo not drawn),93.5% (active)
3,CCOC(=O)C1=C(c2ccccc2)SC(c2ccccc2)N(C(C)C)C1=O (stereo not drawn),94.5% (active)
4,CN(C)CCCNc1cc(/C=C/c2ccc([N+](=O)[O-])cc2)nc2ccccc12,86.3% (active)
5,CC(CN(C)C)C(=O)c1cn(C)c2ccccc12 (stereo not drawn),30.3%
6,Nc1ccccc1/C=C/c1c[nH]c2ccccc12,53.2%
7,Cc1c(CNc2ccc(Cl)c(Cl)c2Cl)cnc2nc(N)nc(N)c12,64.5%
8,O=C(c1cccs1)N(C(=S)N1CCN(c2ccccn2)CC1)c1ccccc1,36.6%
9,COc1ccccc1/C=C1\NC(=S)N(/C=C2\C(=O)Oc3ccccc3C2=O)C1=O,73% (active)
10,Cc1cc(O)c(C)c(C)c1N=Nc1ccccc1,58.5%
11,O=S1CCS(=O)C1c1ccccc1 (stereo not drawn),54%
12,Cc1ccc2nc(-c3ccc(N)cc3)sc2c1,43.9%
13,CC1OC(OC2C(Oc3c(-c4ccc(O)c(O)c4O)oc4cc(O)ccc4c3=O)OC(CO)C(O)C2O)C(O)C(O)C1O (stereo not drawn),-7.95%
14,O=C(OCc1ccccc1CN1CCOCC1)c1cccc(Br)c1,82.8% (active)
15,C=CCOCC(C)OC(=O)C(C)C (stereo not drawn),18.3%
16,CC(C)(C)OC(=O)N[C@H]1CC2(C=C(Cl)C(=O)C(Cl)=C2)OC1=O,90.8% (active)
17,CC(Nc1ccc(Cl)c(Cl)c1)c1ccncc1 (stereo not drawn),79.8% (active)
18,COc1ccccc1/C=C(\NC(=O)c1ccccc1)c1nc2ccccc2[nH]1,96.4% (active)
19,CCCCCCC(O)(CCCCCC)CCCCCC,42.8%

# Assay: NCI Yeast Anticancer Drug Screen. Data for the cln2 rad14 strain (AID 165);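 also: 0% = growth equal to vehicle treated cultures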
# Details: S. cerevisiae cln2 rad14 strain, at 5.0 µM (retest, dose inferred, filed as 0.5), active compounds read high
# Outline: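 Yeast carrying cln2 and rad14 alterations (cell cycle control and DNA damage repair) were exposed to compounds. Growth inhibition was measured against vehicle-treated controls.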
row,SMILES,growth inhibition
1,Clc1cc2n[nH]nc2c(Cl)c1Cl,-17%
2,NSc1ccc(N)s1,-7%
3,O=C1C2=C(CCCC2)C(=O)C(Cl)C1Cl (stereo not drawn),9%
4,O=C(COc1ccc2ccccc2c1)NC1c2ccccc2Oc2ccccc21,98% (active)
5,COc1ccc(-c2cc(-c3ccco3)c(C#N)c(=S)n2C2OC(CO)C(O)C(O)C2O)cc1 (stereo not drawn),15%
6,Clc1cccc(Cl)c1C(Nc1nncs1)Nc1nncs1,8%
7,COC([C@@H](OC(=O)c1ccccc1)[C@H](OC(=O)c1ccccc1)C(O)COC(=O)c1ccccc1)n1cc(C)c(=O)[nH]c1=O (stereo partly drawn),8%
8,C1=C(c2c(-c3ccccc3)[nH]c3ccccc23)Cc2ccccc21,-12%
9,CC12C(=O)OC(=O)C1C1c3ccccc3C2c2ccccc21 (stereo not drawn),51%
10,O=C(N/C(=C\c1ccc(/C=C(\NC(=O)c2ccccc2)c2nc3ccccc3s2)cc1)c1nc2ccccc2s1)c1ccccc1,38%
11,COS(=O)c1cc(Cl)cc(Cl)c1OC(=O)CSSCC(=O)Oc1c(Cl)cc(Cl)cc1S(=O)OC (stereo not drawn),60%
12,COc1cc2c3c(c4ccc(OC)c(OC)c4c2cc1OC)CN1CCC[C@@H]1C3,1%
13,N#CSC#CCCC#CSC#N,99% (active)
14,Nc1nc(-c2ccc(Cl)cc2)c(N=Nc2ccc(Br)cc2)s1,-11%
15,CC(=O)C(C(C)=O)C1C=CC=CC=C1,-59%
16,CCCCN(C(=O)c1ccccc1)C1CCC(=O)c2[nH]c3ccccc3c21 (stereo not drawn),-13%
17,S=C(Nc1ccc(Cl)c(Cl)c1)N1c2ccccc2-n2cccc2C1c1cccnc1 (stereo not drawn),91% (active)
18,O=C1CCC(Cc2ccc(C(F)(F)F)cc2)C(=O)N1 (stereo not drawn),-3%
19,Oc1cc(O)c2c(c1)OC(c1ccc(O)c(O)c1)C(OC1(c3cc(O)c(O)c(O)c3)Oc3cc(O)cc(O)c3C(O)C1O)C2 (stereo not drawn),-31%
20,Cc1cccc(N=Nc2ccc(O)cc2)c1,-71%

row,SMILES,growth inhibition
1,Cc1c2c(c(C)c3c4c(oc13)CCCC4)C=NCC2,-46%
2,CCOC(=O)C(=CCC1NCCc2c1[nH]c1ccccc21)C(=O)OCC (stereo not drawn),28%
3,CCOC(=O)C1=C(c2ccccc2)SC(c2ccccc2)N(C(C)C)C1=O (stereo not drawn),12%
4,CN(C)CCCNc1cc(/C=C/c2ccc([N+](=O)[O-])cc2)nc2ccccc12,-4%
5,CC(CN(C)C)C(=O)c1cn(C)c2ccccc12 (stereo not drawn),3%
6,Nc1ccccc1/C=C/c1c[nH]c2ccccc12,-8%
7,Cc1c(CNc2ccc(Cl)c(Cl)c2Cl)cnc2nc(N)nc(N)c12,34%
8,O=C(c1cccs1)N(C(=S)N1CCN(c2ccccn2)CC1)c1ccccc1,6%
9,COc1ccccc1/C=C1\NC(=S)N(/C=C2\C(=O)Oc3ccccc3C2=O)C1=O,-9%
10,Cc1cc(O)c(C)c(C)c1N=Nc1ccccc1,-63%
11,O=S1CCS(=O)C1c1ccccc1 (stereo not drawn),-18%
12,Cc1ccc2nc(-c3ccc(N)cc3)sc2c1,-8%
13,CC1OC(OC2C(Oc3c(-c4ccc(O)c(O)c4O)oc4cc(O)ccc4c3=O)OC(CO)C(O)C2O)C(O)C(O)C1O (stereo not drawn),7%
14,O=C(OCc1ccccc1CN1CCOCC1)c1cccc(Br)c1,-5%
15,C=CCOCC(C)OC(=O)C(C)C (stereo not drawn),-60%
16,CC(C)(C)OC(=O)N[C@H]1CC2(C=C(Cl)C(=O)C(Cl)=C2)OC1=O,13%
17,CC(Nc1ccc(Cl)c(Cl)c1)c1ccncc1 (stereo not drawn),32%
18,COc1ccccc1/C=C(\NC(=O)c1ccccc1)c1nc2ccccc2[nH]1,16%
19,CCCCCCC(O)(CCCCCC)CCCCCC,1%

# Reference: PubChem BioAssay (NCI)
